Screening results from PubChem BioAssay.
In the library only some 0.86% were active in any assay of this set; here they are far more common.
BLM inh: Bloom syndrome helicase (human) inhibition; recombinant BLM DNA unwinding, fluorescence dequenching; Potency, µM (doses to about 56.1 µM), for inactives: top-dose activity change, negative = inhibition, most hits filed as inhibitors; 350,000 compounds, 0.2% hits; AID 2528;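 note: plate controls were vehicle for no effect and no enzyme for full effect; nearly all actives have a fitted effect of over 35% in size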
GLS inhibitor: glutaminase GLS (human) inhibition | O94925 | GLS enzymatic activity, qHTS titration | Potency, µM (doses to about 45.5 µM), inactives show top-dose activity change, negative = inhibition, hits mostly inhibitors | 410,000 compounds, 0.21% hits | AID 624170
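Glutamate formation by hKGA was monitored fluorometrically using coupled glutamate oxidase, HRP and Amplex Red. Substrate was added as 1 mM L-glutamine solution; incubation was 30 min at RT after an initial read.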
APE1 inh-1: APE1 (human) endonuclease inhibition | AID 2517 | Potency, µM (highest dose often 65.8 µM), inactives show top-dose activity change, negative = inhibition, usual class: inhibitors | P27695 | recombinant APE1, TAMRA/BHQ-2 abasic DNA cleavage fluorescence | 350,000 compounds, 0.35% hits;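 note: plate controls were vehicle for no effect and reference inhibitor for full effect; nearly all actives have a fitted effect of over 55% in size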
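Step 1: APE1 (0.75 nM) with compound, 15 min RT. Step 2: add 50 nM fluorophore/quencher THF duplex. Step 3: three fluorescence reads 60 s apart (525/598 nm); read 3 minus read 1 = reaction progress.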
RECQ1 helicase: blocks DNA unwinding by human RECQ1 | RECQ1 DNA unwinding, red fluorescence kinetic read | 240,000 compounds, 0.54% hits | Potency, µM (doses to about 57.3 µM), inactives show at the highest dose activity, negative = inhibition, usual class: inhibitors | P46063;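 note: plate controls were vehicle for no effect and no enzyme for full effect; nearly all actives have a fitted effect of over 30% in size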
Target sequence (P46063 whole entry, looked up): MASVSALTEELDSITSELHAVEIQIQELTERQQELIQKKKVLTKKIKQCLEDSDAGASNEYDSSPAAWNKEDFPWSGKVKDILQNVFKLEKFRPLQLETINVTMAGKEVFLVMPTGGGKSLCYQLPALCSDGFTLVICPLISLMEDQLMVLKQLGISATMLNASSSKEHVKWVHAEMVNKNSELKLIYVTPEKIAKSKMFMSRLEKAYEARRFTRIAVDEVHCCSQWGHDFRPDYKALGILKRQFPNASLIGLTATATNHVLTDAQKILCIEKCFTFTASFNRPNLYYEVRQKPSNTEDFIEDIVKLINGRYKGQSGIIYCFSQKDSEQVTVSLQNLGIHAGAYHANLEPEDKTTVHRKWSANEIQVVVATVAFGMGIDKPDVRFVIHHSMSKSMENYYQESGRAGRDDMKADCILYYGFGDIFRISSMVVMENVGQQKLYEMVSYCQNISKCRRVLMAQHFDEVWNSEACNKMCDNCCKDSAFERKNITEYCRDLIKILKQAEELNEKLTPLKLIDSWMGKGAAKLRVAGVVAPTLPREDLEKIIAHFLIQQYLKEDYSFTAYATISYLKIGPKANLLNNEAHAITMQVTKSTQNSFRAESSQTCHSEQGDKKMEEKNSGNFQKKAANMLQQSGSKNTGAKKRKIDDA
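50 nM RECQ1T1 preincubated 15 min with compound in Tris pH 8.0 buffer with MgCl2, DTT, Tween-20 and 2.5 ug/ml poly(dI-dC); started with 200 nM TAMRA/BHQ-2 forked duplex and 2 mM ATP. Unwinding read as fluorescence (525/598 nm), two reads 2 h apart.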
FEN1 inh: inhibitors of human flap endonuclease 1. Recombinant FEN1 flap cleavage, fluorescence, 15 min. Potency, µM (top dose mostly 114 µM), for inactives: at the highest dose activity change, negative = inhibition, usual class: inhibitors. 390,000 compounds, 0.35% hits; note: nearly all actives have a fitted effect of over 65% in size
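Enzyme 10 nM, 15 min RT preincubation with compound; start with substrate 50 nM final; reads at 0 and 15 min; qHTS titration, four-parameter Hill fit.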
PGK inhibitor: inhibitors of T. brucei phosphoglycerate kinase; PGK/GAPDH coupled, Kinase-Glo luminescence, 60 min; AID 602233; P07378; 380,000 compounds, 0.043% hits; Potency, µM (series often up to 57.5 µM), inactives show top-dose activity change, negative = inhibition, most hits filed as inhibitors; note: nearly all actives have a fitted effect of over 60% in size
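Luminescent ATP detection (Kinase-Glo Plus) follows a 60-minute room-temperature incubation, with wells lacking PGK as controls. Buffer: 100 mM TEA (pH 7.6), 5 mM MgCl2, 0.01% Tween-20. Coupling enzyme GAPDH (100 nM final) supplies unstable 1,3-BPG in-well.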
DNA dye displace: DNA dye displacement counter-screen activity; shares compounds with APE1 inh-1; DNA fluorescent dye displacement counterscreen, fluorescence; Potency, µM (highest dose often 28.5 µM), inactives show at the top dose activity change, negative = inhibition, most hits filed as inhibitors; 480 compounds, 7% hits;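 note: loss of thiazole orange fluorescence as the dye is displaced from duplex DNA; 0% = ThO with dsDNA and no compound and -100% = ThO without dsDNA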
Endo IV inh: counter-screen for APE1 inhibitors: inhibitors of E. coli endonuclease IV; AID 2565; Potency, µM (series often up to 27.1 µM), for the others: at the highest dose activity change, negative = inhibition, most hits filed as inhibitors; E. coli Endo IV, fluorogenic AP-site DNA cleavage; shares compounds with APE1 inh-1; 560 compounds, 4% hits;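 note: plate controls were uninhibited enzyme wells for no effect and no enzyme buffer wells for full effect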
APE1 inh-2: APE1 (human) endonuclease inhibition, confirmation; AID 2572; shares compounds with APE1 inh-1; 750 compounds, 44% hits; purified APE1, fluorogenic abasic-site DNA cleavage; Potency, µM (highest dose often 57.1 µM), for inactives: at the top dose activity change, negative = inhibition, hits mostly inhibitors; note: nearly all actives have a fitted effect of over 30% in size
APE1 FP: displaces DNA from human APE1 in FP assay; shares compounds with APE1 inh-1; APE1 binding to TAMRA-labelled double-stranded DNA, fluorescence polarization displacement; Potency, µM (doses to about 28.5 µM), inactives show top-dose activity, negative = inhibition, hits mostly inhibitors; 480 compounds, 7% hits
Starred values were filed as active, the others as inactive; i = inactive; ? = inconclusive; . = not tested or not shown; ! = not confirmed by another sample; [ ] = remark or other dose. Calls come from the whole dose curve; as a rule, active = well fitted curve in the direction sought with a large enough effect; inconclusive = small, poorly fitted or top-dose-only effect, or another doubt; inactive = no such curve, though single readings can be large; an effect the other way counts as inactive or inconclusive. Unless noted, % is set by controls: 0 for no effect and ±100 for the full control effect; potency is the fitted concentration of half-maximal effect.

SMILES	BLM inh	GLS inhibitor	APE1 inh-1	RECQ1 helicase	FEN1 inh	PGK inhibitor	DNA dye displace	Endo IV inh	APE1 inh-2	APE1 FP
NC(=O)c1ccc2c(=O)n3c(-c4cc(Cl)c(N)c(Cl)c4)csc3nc2c1	-7%	-15%	-4%	?	?	-13%	.	.	-26%	.
CCOC(=O)N1CCN(C(=O)c2c(O)c3cccc4c3n(c2=O)CC4)CC1	-1%	-12%	40µM*	1%	-1%	3%	-14%	2%	-10%[24.4 µM]	-1%
O=C(CBr)c1ccc(Oc2ccc(C(=O)C[n+]3cccc(Br)c3)cc2)cc1	.	.	.	.	-21%	.	.	.	.	.
COc1ccc(CNC(=O)Nc2cc(C)cc(C)c2)cc1	-5%	-1%	-45%	1%	-3%	i	-1%	5%	-5%[24.4 µM]	3%
O=C(NCc1ccc(F)cc1Cl)c1ccc(CSCc2ccccc2Cl)o1	-9%	0%	.	.	8%	i	.	.	.	.
CCCC(CCC)C(N)=O	.	-5%	.	.	.	.	.	.	.	.
COc1ccnc(Oc2ccccc2)c1C(N)=O	-2%	-1%	-64%	i	4%	-2%	-10%	4%	-11%[24.4 µM]	?
Cc1ccc(/C=C2\SC(=S)N(c3cccnc3)C2=O)o1	-14%	4%	16µM*	?	-25%	-5%	?	5%	-10%[24.4 µM]	6%
Cc1c(N)cc(N)cc1C(=O)O	-5%	-17%	20µM*	-1%	-22%	-1%	1%	4%	-7%[24.4 µM]	-5%
Clc1ccccc1-c1nc(NCc2cccs2)c2ccccc2n1	-25%	.	7.9µM*	-26%	.	.	?	-87%[57.1 µM]	16µM*	38%[57.1 µM]
COc1cc(/C=C(\C#N)C(=O)c2ccc(O)c(O)c2)cc(I)c1O	.	13%	6µM*	0.89µM*	3.5µM*	?	.	-16%[57.1 µM]	?	.
O=c1[nH]n2c(=O)c3c([nH]c2c1N=Nc1cccc(C(F)(F)F)c1)CCCC3	-6%	23%	-4%	-1%	?	-11%	.	.	.	.
O=C(Nc1nc2nccc(-c3ccccc3)n2n1)c1ccccc1	-10%	0%	-11%	-9%	17%	-7%	.	.	-24%	.
CCOC(=O)NC1(NC(C)C)Oc2ccccc2O1	0%	55%	22µM*	-21%	-2%	-6%	-5%	4%	?	0%
O=[N+]([O-])c1ccc(-c2cc3ccccc3[nH]2)cc1	.	.	.	.	7%	.	.	.	.	.
CCCN=C1CC(C)(C)CC(=O)/C1=C(/O)CCCN1C(=O)c2ccccc2C1=O	-5%	-16%	3%	9%	-3%	-8%	.	.	.	.
Cc1cccc(OC(=O)Cn2c(C(F)(F)F)nc3ccccc32)c1	-2%	14%	35µM*	0%	-8%	-2%	-6%	3%	?	-90%
NS(=O)(=O)c1cc2c(cc1Cl)NCNS2(=O)=O	0%	-3%	-3%	-8%	16%	7%	.	-3%[57.1 µM]	-17%	.
Cc1ccc2c(c1)C1C=CCC1C(C(=O)O)N2 (stereo unspecified)	14µM*	.	16µM*	8.9µM*	.	.	?	0%	14µM*	-26%
CCOc1cc(/C=N/Nc2cc(C)nc(-n3nc(C)cc3C)n2)ccc1O	-5%	13%	3%	-1%	12%	6%	.	.	-22%	.
COc1ccc(/C=N/NC(=O)COc2cccc3cccnc23)cc1OC	30%	25%	-2%	-8%	-15%	-8%	.	.	?	.
CC1(C)CC(=O)C2=C(C1)NC(Nc1nc3ccccc3o1)=NC2c1cccnc1 (stereo unspecified)	.	.	.	.	2%	.	.	.	.	.
Cc1ccc2oc(=O)c3c4cc(O)c(O)cc4oc3c2c1	-5%	.	?	-10%	.	.	.	.	.	.
CCc1ccc(C(=O)COC(=O)CNC(=O)Cc2ccccc2)cc1	-4%	2%	62%	.	2%	-10%	.	.	.	.
O=c1c2ccccc2sc2ccccc12	.	-2%	.	.	-2%	0%	.	.	.	.
SMILES	BLM inh	GLS inhibitor	APE1 inh-1	RECQ1 helicase	FEN1 inh	PGK inhibitor	DNA dye displace	Endo IV inh	APE1 inh-2	APE1 FP
COc1cccc(C(=O)OCC(=O)NC23CC4CC(CC(C4)C2)C3)c1	.	0%	10%	.	-7%	-8%	.	.	.	.
COC(=O)c1ccc2cc(OC)c(OC)cc2c1	.	3%	.	.	.	0%	.	.	.	.
COc1ccc(OCc2cc(C(=O)O)c(C)o2)cc1	5%	.	25µM*	13%	.	.	.	.	40µM*	.
COc1ccc(CN2CC[C@H]3C=CC[C@@H](C(=O)Nc4nccs4)[C@H]3C2=O)cc1OC	.	.	.	.	14%	.	.	.	.	.
O=C(CSc1nnc(SCc2ccccc2)s1)N/N=C/C=C\c1ccco1	18µM*	-1%	18µM*	25µM*	?	-24%	13µM*	-10%	13µM*	?
CCCSc1nc(C)c2cc(C)cc(C)c2n1	-1%	-5%	-3%	3%	-1%	2%	.	.	.	.
CCOc1ccc(-c2cc3cc(OC)c(OC)cc3c(C)n2)cc1	-3%	0%	4%	-1%	0%	2%	.	.	.	.
O=S(=O)(O)c1ccc(O)cc1	-11%	-12%	.	.	.	.	.	.	.	.
CC(N=Cc1cccc(O)c1O)c1ccccc1 (stereo unspecified)	-10%	8%	14µM*	22µM*	35µM*	-9%	5%	13%	-7%[24.4 µM]	-3%
Cc1ccc2oc(-c3cc(NC(=O)c4oc5ccccc5c4C)ccc3Cl)nc2c1	-9%	14%	.	.	-2%	0%	.	.	.	.
